According to PubChem BioAssay AID1159580 (chemical genetic matrix, 2015):
About 2,000 (36%) of roughly 5,500 compounds were called active. About 18% were inconclusive and are not listed. Rule as the data show it: active = normalized growth mostly below about 0.91 (no sharp cut-off); inconclusive = no clear call, values can overlap the other calls; inactive = mostly above about 0.92. The list shows a part of the results.

Experiment: chemical genetic growth profiling, strain panel (AID 1159580);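 also: tested at 20 µM; growth read once vehicle control cultures reached saturation at 30 °C; 1 = growth at the plate median or of vehicle wells; lower values mean less growth of the strain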
Conditions: growth OD

Measured: normalized growth

C[n+]1ccccc1/C=N/O
inactive: S. cerevisiae deletion strains, locus YJR066W, strain TOR1, hits give low values 0.986 | S. cerevisiae deletion strains, locus YKL009W, strain mrt4, hits give low values 1.03 | S. cerevisiae deletion strains, locus YKL068W, hits give low values 1.01 | S. cerevisiae deletion strains, locus YKL085W, strain MDH1 (second series), hits give low values 1 | S. cerevisiae deletion strains, locus YKL085W, strain MDH1, hits give low values 1 | S. cerevisiae deletion strains, locus YKL160W, strain elf1, hits give low values 0.997 | S. cerevisiae deletion strains, locus YKL190W, strain CNB1, hits give low values 1.01 | S. cerevisiae deletion strains, locus YKR001C, strain vps1, hits give low values 0.989 | S. cerevisiae deletion strains, locus YKR026C, strain gcn3, hits give low values 1.01 | S. cerevisiae deletion strains, locus YKR091W, strain srl3, hits give low values 0.993 | S. cerevisiae deletion strains, locus YLL001W, strain dnm1, hits give low values 0.973 | S. cerevisiae deletion strains, locus YLL026W, hits give low values 0.996 | S. cerevisiae deletion strains, locus YLL041C, strain sdh2, hits give low values 0.985 | S. cerevisiae deletion strains, locus YLR027C, strain aat2, hits give low values 1.01 | S. cerevisiae deletion strains, locus YLR039C, strain RIC1, hits give low values 1.01 | S. cerevisiae deletion strains, locus YLR058C, strain SHM2, hits give low values 1.01 | S. cerevisiae deletion strains, locus YLR102C, strain apc9, hits give low values 0.994 | S. cerevisiae deletion strains, locus YLR113W, strain HOG1, hits give low values 0.999 | S. cerevisiae deletion strains, locus YLR221C, strain rsa3, hits give low values 1.02 | S. cerevisiae deletion strains, locus YLR258W, strain gsy2, hits give low values 0.991 | S. cerevisiae deletion strains, locus YLR262C, strain YPT6 (second series), hits give low values 1.02 | S. cerevisiae deletion strains, locus YLR262C, strain YPT6, hits give low values 1 | S. cerevisiae deletion strains, locus YLR268W, strain sec22, hits give low values 0.998 | S. cerevisiae deletion strains, locus YLR320W, strain mms22, hits give low values 0.981 | S. cerevisiae deletion strains, locus YLR330W, strain CHS5, hits give low values 1.01 | S. cerevisiae deletion strains, locus YLR342W, strain FKS1 (second series), hits give low values 1 | S. cerevisiae deletion strains, locus YLR342W, strain FKS1, hits give low values 1.02 | S. cerevisiae deletion strains, locus YLR357W, strain rsc2, hits give low values 0.958 | S. cerevisiae deletion strains, locus YLR370C, strain arc18, hits give low values 1.01 | S. cerevisiae deletion strains, locus YLR371W, strain rom2, hits give low values 0.993 | S. cerevisiae deletion strains, locus YLR384C, strain iki3, hits give low values 1 | S. cerevisiae deletion strains, locus YLR418C, strain cdc73, hits give low values 0.983 | S. cerevisiae deletion strains, locus YML016C, strain PPZ1, hits give low values 1.01 | S. cerevisiae deletion strains, locus YML032C, strain rad52, hits give low values 0.989 | S. cerevisiae deletion strains, locus YML120C, strain ndi1, hits give low values 1.02 | S. cerevisiae deletion strains, locus YML124C, strain tub3, hits give low values 1 | S. cerevisiae deletion strains, locus YMR058W, strain fet3, hits give low values 1.01 | S. cerevisiae deletion strains, locus YMR078C, strain ctf18, hits give low values 0.993 | S. cerevisiae deletion strains, locus YMR125W, strain sto1, hits give low values 1 | S. cerevisiae deletion strains, locus YMR129W, hits give low values 0.998 | S. cerevisiae deletion strains, locus YMR205C, strain PFK2, hits give low values 1.01 | S. cerevisiae deletion strains, locus YMR223W, strain ubp8, hits give low values 1.01 | S. cerevisiae deletion strains, locus YMR231W, strain pep5, hits give low values 0.996 | S. cerevisiae deletion strains, locus YMR307W, strain GAS1, hits give low values 0.992 | S. cerevisiae deletion strains, locus YNL067W, strain RPL9B, hits give low values 1 | S. cerevisiae deletion strains, locus YNL071W, strain lat1, hits give low values 1.01 | S. cerevisiae deletion strains, locus YNL128W, strain TEP1, hits give low values 1.02 | S. cerevisiae deletion strains, locus YNL153C, strain GIM3, hits give low values 1.01 | S. cerevisiae deletion strains, locus YNL183C, strain NPR1, hits give low values 0.924 | S. cerevisiae deletion strains, locus YNL209W, strain ssb2, hits give low values 1.02 | S. cerevisiae deletion strains, locus YNL233W, strain BNI4, hits give low values 0.999 | S. cerevisiae deletion strains, locus YNL248C, strain rpa49, hits give low values 0.978 | S. cerevisiae deletion strains, locus YNL250W, strain rad50, hits give low values 1.01 | S. cerevisiae deletion strains, locus YNL271C, strain bni1, hits give low values 1.01 | S. cerevisiae deletion strains, locus YNL298W, strain CLA4, hits give low values 1.01 | S. cerevisiae deletion strains, locus YNL307C, strain MCK1, hits give low values 0.992 | S. cerevisiae deletion strains, locus YNL322C, strain KRE1 (second series), hits give low values 0.991 | S. cerevisiae deletion strains, locus YNR049C, strain mso1, hits give low values 1.01 | S. cerevisiae deletion strains, locus YNR052C, strain pop2, hits give low values 1 | S. cerevisiae deletion strains, locus YOL006C, strain TOP1, hits give low values 1.01 | S. cerevisiae deletion strains, locus YOL012C, strain htz1 1.12 | S. cerevisiae deletion strains, locus YOL147C, strain pex11, hits give low values 1 | S. cerevisiae deletion strains, locus YOR001W, strain rrp6, hits give low values 0.992 | S. cerevisiae deletion strains, locus YOR061W, strain CKA2, hits give low values 1.01 | S. cerevisiae deletion strains, locus YOR069W, strain VPS5, hits give low values 1.01 | S. cerevisiae deletion strains, locus YOR070C, strain gyp1, hits give low values 1 | S. cerevisiae deletion strains, locus YOR080W, strain dia2, hits give low values 1 | S. cerevisiae deletion strains, locus YOR083W, strain WHI5, hits give low values 0.948 | S. cerevisiae deletion strains, locus YOR106W, strain vam3, hits give low values 0.995 | S. cerevisiae deletion strains, locus YOR136W, strain idh2, hits give low values 0.993 | S. cerevisiae deletion strains, locus YOR144C, strain elg1, hits give low values 0.994 | S. cerevisiae deletion strains, locus YOR184W, strain ser1, hits give low values 0.985 | S. cerevisiae deletion strains, locus YOR231W, strain MKK1, hits give low values 1.02 | S. cerevisiae deletion strains, locus YOR265W, strain rbl2, hits give low values 1 | S. cerevisiae deletion strains, locus YOR270C, strain vph1, hits give low values 1.04 | S. cerevisiae deletion strains, locus YOR290C, strain snf2, hits give low values 1.03 | S. cerevisiae deletion strains, locus YOR316C, strain cot1, hits give low values 1 | S. cerevisiae deletion strains, locus YPL051W, strain arl3, hits give low values 1.02 | S. cerevisiae deletion strains, locus YPL055C, strain LGE1, hits give low values 1.04 | S. cerevisiae deletion strains, locus YPL078C, strain atp4, hits give low values 0.992 | S. cerevisiae deletion strains, locus YPL106C, strain sse1, hits give low values 0.99 | S. cerevisiae deletion strains, locus YPL240C, strain hsp82, hits give low values 1 | S. cerevisiae deletion strains, locus YPL256C, strain CLN2, hits give low values 1.01 | S. cerevisiae deletion strains, locus YPR119W, strain clb2, hits give low values 0.998 | S. cerevisiae deletion strains, locus YPR141C, strain kar3, hits give low values 0.997 | S. cerevisiae deletion strains, locus YPR163C, strain tif3, hits give low values 1.01 | S. cerevisiae deletion strains, locus YPR167C, strain met16, hits give low values 0.992 | S. cerevisiae deletion strains, strain wtn01, hits give low values 0.993 | S. cerevisiae strains, strain wild type, hits give low values 1.01
